From PubChem BioAssay AID686979 (National Center for Advancing Translational Sciences (NCATS), 2013)
Several values for one entry are separate records, joined by “and”; a condition that tells them apart may be missing. Equal entries are not always repeated. Hit rate of the full screen: of about 420,000 compounds, about 50,000 (12%) were called active. Not shown: some 26% with an inconclusive outcome. This is one part of a sample in which actives are shown more often than they occur. Values without a mark were called inactive. Calls follow the shape of the dose curve; as a rule, active = well fitted inhibition curve with a large enough effect; inconclusive = small, poorly fitted or top-dose-only effect; inactive = flat fitted curve, though single readings scatter.

assay: qHTS for Inhibitors of human tyrosyl-DNA phosphodiesterase 1 (TDP1): qHTS in cells in presence of CPT; settings: chicken DT40 Tdp1-/-;hTDP1 cells + 20 nM CPT, ATP luminescence, 48 h; series mostly up to 46.2 µM; activity change, negative = growth inhibition: at the top concentration; also: nearly all actives have a fitted effect of over 55% in size
Text: Human tyrosyl-DNA phosphodiesterase 1 (TDP1) is a novel repair gene, and we propose to use it as a new target for anticancer drug development. TDP1 is not an essential protein, but under treatment with topoisomerase I poison (camptothecin: CPT), TDP1 works as a critical factor for cell survival. To directly identify novel TDP1 inhibitors active in a cellular environment, we have knocked-out the Tdp1 gene in chicken DT40 cells (Tdp1-/-) and generated a complemented counterpart cells that contains a stable transfection of the human TDP1 gene (Tdp1-/-;hTDP1 cells). For the primary screen, Tdp1-/-;hTDP1 cells will be exposed to small molecules in the presence or absence of CPT, and their growth kinetics will be evaluated after 48 hours by measuring ATP activity. […] The hit compounds will then be evaluated in the presence or absence of CPT using Tdp1-/- cells. […] In tertiary assays, biochemical gel-based assays will be used to assess whether the hit compounds specifically target TDP1. To this end, we have screened this cell line against the MLSMR in two primary screens. In one screen we add CPT and in the other we screen in the absence of CPT; this AID represents the screen where CPT was present. NIH Chemical Genomics Center [NCGC] NIH Molecular Libraries Probe Centers Network [MLPCN] MLPCN Grant: MH095538 Assay Submitter (PI): Yves Pommier, NCI
DT40-hTDP1 cells with 20 nM Camptothecin (add 20 microL of 1 mM CPT stock in 1 L of cell culture medium) were dispensed at 400 cells/5microL/well in tissue culture treated 1536-well white wall/solid bottom assay plates (Greiner Bio-One North America, NC, U.S.A.) using a Multidrop Combi 8 channel dispenser (Thermo Fisher, Waltham, MA, USA). 23 nL compounds and controls were transferred using the pin tool (Kalypsys, San Diego, CA, USA) to the assay plates. The assay plates were then incubated at 37 masculineC for a minimum 48 hr. Three microL of Cell Titer Glo solution was added to the plates and incubated at RT in dark for 30 min. Luminescence was read using ViewLux (Perkin Elmer) with 1 sec exposure slow speed, high gain and 2x binning.
% is scaled to controls: 0 for no effect and ±100 for the full control effect; potency is read from the fitted curve at half-maximal effect.

Row | Structure (SMILES) | activity change, negative = growth inhibition | Potency
1 | O=C(O)COc1ccccc1/C=C1\C(=O)NC(=O)N(CCC2=CCCCC2)C1=O | 18.2% | –
2 | COC(=O)[C@@H]1C(OC(=O)c2ccccc2)CC2CCC1N2C (some centres undefined) | -19.5% | –
3 | CC[N+]1(C)CCCC(OC(=O)C(O)(c2ccccc2)c2ccccc2)C1 (centres undefined) | -22.2% | –
4 | O=C(COc1ccc2ccccc2c1)N1CCN(Cc2ccncc2)CC1 | -27.5% | –
5 | CCOC(=O)[C@]12Cc3cc(OC)ccc3[C@H]1N(C(C)C)C(=O)c1ccccc12 | – | 13 µM (active)
6 | CN(C)CC1Oc2ccccc2OC1(O)c1ccccc1 (centres undefined) | – | 2.06 µM (active)
7 | COC(=O)C(c1ccccc1)N1CCCCCC1 (centres undefined) | -14.3% | –
8 | Cc1nc2ccccn2c1P(=S)(N1CCCCC1)N1CCCCC1 | – | 20.6 µM (active)
9 | N#Cc1c(Cl)c(Cl)c(Cl)c(C#N)c1Cl | – | 178 nM (active) and 651 nM (active)
10 | COc1ccc(CCn2c(O)c(C=NCCCn3ccnc3)c(=O)[nH]c2=O)cc1OC | 20.8% | –
11 | C=CCN1C(=O)NC(=O)/C(=C/c2ccc(OCC(=O)Nc3ccc(C)cc3)cc2)C1=O | 1.34% | –
12 | O=C(CN1CCCCC1)Nc1ccc(Br)cc1C(=O)c1ccccc1Cl | – | inactive
13 | CC(C)n1c(=O)c(C=Nc2ccc(Br)cc2)c(O)n(Cc2ccco2)c1=O | -10.9% | –
14 | CN(C)/C=C(\C=[N+](C)C)c1[nH]ncc1[N+](=O)[O-] | 2.42% | –
15 | COc1ccc(Cn2c(O)c(/C=C3/C=CC=N3)c(=O)[nH]c2=O)cc1 | – | 20.6 µM (active)
16 | CCNc1nc2[nH]c(=O)c3c(c2s1)OC(N)=C(C#N)C3c1cccs1 (centres undefined) | -26.8% | –
17 | CO[C@@H]1C[C@@H](C[C@H]2CC[C@H](C)[C@@H]([C@@H](C)C(=O)O)O2)O[C@]2(O[C@](C)([C@H]3CC[C@@](C)(C4OC([C@H]5O[C@@](O)(CO)[C@H](C)C[C@@H]5C)C[C@@H]4C)O3)C[C@H]2C)[C@@H]1C (some centres undefined) | – | 0.588 µM (active)
18 | CCOC(=O)CC1=C(C(=O)OCC)C2(C(=O)N1)C(C(=O)OC)=C(N)Oc1ccccc12 (centres undefined) | -3.36% | –
19 | CN1C2CC3CC1C(O3)C2O (centres undefined) | -2.66% | –
20 | N[C@H](Cc1o[nH]c(=O)c1Cl)C(=O)O | 14% | –
21 | O=c1[nH]c(=O)n(-c2ccc(F)cc2)c(O)c1C=NCCN1CCCCC1 | 11.7% | –
22 | Cc1ccc(Cn2c(C)c3cnn(CC(=O)N4CCC5(CC4)OCCO5)c(=O)c3c2C)cc1 | – | 20.6 µM (active)
23 | CCN1C(=O)NC(=O)C2(CCCC2)C1=O | 4.76% | –
24 | COc1cc(C2c3cc4c(cc3C(O)C3COC(=O)C23)OCO4)cc(OC)c1OC (centres undefined) | – | 44.7 nM (active) and 13 nM (active)
25 | O=C(COC(=O)c1ccccc1)Nc1ccc(Cl)cc1C(=O)c1ccccc1 | -11% | –

Row | Structure (SMILES) | activity change, negative = growth inhibition | Potency
26 | O=C1C2(Cl)C3(Cl)C4(Cl)C(Cl)(Cl)C5(Cl)C3(Cl)C1(Cl)C5(Cl)C24Cl (centres undefined) | – | 18.4 µM (active)
27 | C[C@]12CCC3C(CC[C@H]4C[C@@H](O)CC[C@]34C)C1CC[C@@H]2O (some centres undefined) | – | inactive
28 | N[C@H](C(=O)O)c1cc(=O)[nH]o1 | -1.29% | –
29 | COc1ccc(CCn2c(O)c(C=NC3CC3)c(=O)[nH]c2=O)cc1OC | -22.4% | –
30 | CN(C)C1C(=O)C(C(N)=O)=C(O)[C@@]2(O)C(=O)C3=C(O)c4c(O)cccc4[C@@](C)(O)C3C[C@@H]12 (some centres undefined) | – | 21.1 µM (active)
31 | COC(=O)C1=C(c2cc3ccccc3s2)C[C@@H]2CC[C@H]1N2C(=O)NCCO | -29.3% | –
32 | c1csc(CN2CCCC3(CCNCC3)C2)n1 | 0.355% | –
33 | Clc1ccc([C@@H]2C[C@H]3CC[C@@H]2N3)cn1 | – | inactive
34 | CC(C)c1ccc(-n2c(O)c(/C=N/N3CCOCC3)c(=O)[nH]c2=S)cc1 | 2.61% | –
35 | COc1cccc(-c2nc3ccc(N4CCN(C)CC4)cc3[nH]2)c1 | -18.1% | –
36 | CC1CNCCN1c1ccc(Cl)cc1 (centres undefined) | -17.2% | –
37 | COC(=O)C1=C(c2ccccc2)C[C@@H]2CC[C@H]1N2C(=O)NCc1ccco1 | -25.1% | –
38 | COP(=O)(OC)C(NC(=O)c1ccc(C)cc1)C(Cl)(Cl)Cl (centres undefined) | 8.53% | –
39 | CCOP(=O)(OCC)C(Cc1ccccc1)N=C(c1ccccc1)c1ccccc1 (centres undefined) | – | 16.4 µM (active)
40 | COC(=O)C1=C(c2cc3ccccc3o2)C[C@@H]2CC[C@H]1N2C(=O)NC1CCCCC1 | – | 18.4 µM (active)
41 | Cc1cccc(-n2c(C)nc3cc(C(=O)N4CCC5(CC4)OCCO5)ccc32)c1 | – | 20.6 µM (active)
42 | Fc1cccc(F)c1CN1CCN(Cc2c(F)cccc2F)CC1 | 2.75% | –
43 | CC1([N+](=O)[O-])COP(=O)(Nc2ccc(F)cc2)OC1 (centres undefined) | 0.366% | –
44 | CC1CCCN1CCC(C(N)=O)(c1ccccc1)c1ccccc1 (centres undefined) | -7.87% | –
45 | O=c1oc2ccccc2c(O)c1C(c1ccccc1O)c1c(O)c2ccccc2oc1=O | 8.57% [at 9.04 µM] | –
46 | O=C1NC(=O)N(CCc2ccc(F)cc2)C(=O)/C1=C/C=C/c1ccccc1 | – | 3.26 µM (active)
47 | Cc1ccc(P(=S)(c2ccc(C)o2)N2CCOCC2)o1 | -13.2% | –
48 | O=C(N/N=C/c1ccc([N+](=O)[O-])o1)c1cc([N+](=O)[O-])cc([N+](=O)[O-])c1O | -39.1% | –
49 | C[C@@H]1C[C@@H]2O[C@H]2/C=C\C=C\C(=O)Cc2c(Cl)c(O)cc(O)c2C(=O)O1 | – | 0.0411 µM (active)
